This note sets out measurements from PubChem BioAssay (NCATS).

The subject of one experiment is MCC-13. Briefly: qHTS assay to identify novel small-molecules to repurpose for Merkel cell carcinoma treatment (AID 1296009). Further: nearly all actives have a fitted effect of over 60% in size. To be noted: MCC and control cell lines, CellTiter-Glo viability, 72 h; series mostly up to 46 µM. Summed up: (§1)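 Luminescence from CellTiter-Glo, read 10 min after addition at room temperature, reported viability following a 72 hr, 37 degree celsius treatment with NPC or MIPE compounds in titration; values normalized to plate controls.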
A general note: In qHTS, concentration-response curves come from the screen itself.

The test system of a further experiment is MCC-26. Described as above. As to conditions: MCC and control cell lines, CellTiter-Glo viability, 72 h; series mostly up to 46 µM. Summed up: as §1
Background: Cellular ATP, detected with luciferase, serves as a proxy for viable cell number.

The subject of a further experiment is MKL-1. The experiment is described as above. To be noted: MCC and control cell lines, CellTiter-Glo viability, 72 h; series mostly up to 46 µM. Summed up:
as §1

The test system of another experiment is MKL-2. The experiment is described as above. As to conditions: MCC and control cell lines, CellTiter-Glo viability, 72 h; series mostly up to 46 µM. Put shortly: as §1
In a further experiment the test system is C33A. Briefly: Primary qHTS to identify gynecologic anti-cancer compounds using libraries of approved drugs and bioactive compounds (AID 1345084). Further: nearly all actives have a fitted effect of over 55% in size. As to conditions: Gynecologic cancer cell panel viability, ATPlite luminescence, 48 h; series mostly up to 57.5 µM. Summed up: (§2)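 In this quantitative HTS, cell killing is estimated from loss of ATP-dependent luciferase light. Cells see five compound concentrations over a 48 h exposure.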

A further experiment relates to CAOV3. The description is as above. To be noted: Gynecologic cancer cell panel viability, ATPlite luminescence, 48 h; series mostly up to 57.5 µM. Summed up:
as §2

Another experiment concerns CASKI. The experiment is described as above. To be noted: Gynecologic cancer cell panel viability, ATPlite luminescence, 48 h; series mostly up to 57.5 µM. Summed up: as §2
Another experiment has as its system Es-2. Described as above. To be noted: Gynecologic cancer cell panel viability, ATPlite luminescence, 48 h; series mostly up to 57.5 µM. Put shortly:
as §2

The subject of a further experiment is HeLa. The experiment is described as above. To be noted: Gynecologic cancer cell panel viability, ATPlite luminescence, 48 h; series mostly up to 57.5 µM. Put shortly:
as §2

The next experiment concerns Hek293T. Described as above. To be noted: Gynecologic cancer cell panel viability, ATPlite luminescence, 48 h, control line for the selectivity index; series mostly up to 57.5 µM. Put shortly: as §2
The next experiment deals with JEG-3. The description is as above. As to conditions: Gynecologic cancer cell panel viability, ATPlite luminescence, 48 h; series mostly up to 57.5 µM. Summed up:
as §2

For a further experiment, the system named is OV90. Described as above. To be noted: Gynecologic cancer cell panel viability, ATPlite luminescence, 48 h; series mostly up to 57.5 µM. Summed up:
as §2

The next experiment has as its system SKOV3. The experiment is described as above. To be noted: Gynecologic cancer cell panel viability, ATPlite luminescence, 48 h; series mostly up to 57.5 µM. Put shortly:
as §2

In another experiment the test system is Tov-21-G. The description is as above. To be noted: Gynecologic cancer cell panel viability, ATPlite luminescence, 48 h; series mostly up to 57.5 µM. Summed up:
as §2

Another experiment has as its system UISO. Briefly: qHTS assay to identify novel small-molecules to repurpose for Merkel cell carcinoma treatment (AID 1296009). Further: nearly all actives have a fitted effect of over 60% in size. To be noted: MCC and control cell lines, CellTiter-Glo viability, 72 h; series mostly up to 46 µM. Summed up: as §1
For a further experiment, the system named is PA-1. The experiment can be described thus: Primary qHTS to identify gynecologic anti-cancer compounds using libraries of approved drugs and bioactive compounds (AID 1345084). Further: nearly all actives have a fitted effect of over 55% in size. As to conditions: Gynecologic cancer cell panel viability, ATPlite luminescence, 48 h; series mostly up to 57.5 µM. Summed up:
as §2

In the next experiment the test system is WaGa. The experiment can be described thus: qHTS assay to identify novel small-molecules to repurpose for Merkel cell carcinoma treatment (AID 1296009). Further: nearly all actives have a fitted effect of over 60% in size. As to conditions: MCC and control cell lines, CellTiter-Glo viability, 72 h; series mostly up to 46 µM. Summed up:
as §1

The subject of a further experiment is NIH3T3. Described as above. As to conditions: MCC and control cell lines, CellTiter-Glo viability, 72 h; at 44.8 µM (top of the series). Put shortly: as §1

Each structure is given as a SMILES string. Inconclusive results are not listed. Calls of active or inactive are those of the source. The call rests on the fitted dose curve; in most records, active means well fitted curve in the direction sought with a large enough effect; inconclusive means small, poorly fitted or top-dose-only effect, or another doubt; inactive means no such curve, though single readings can be large; an effect the other way counts as inactive or inconclusive.
Potency means the concentration at half of the fitted maximal effect.

In the case of `O=C(c1ccc(F)cc1)C1CCN(CCn2c(=S)[nH]c3ccccc3c2=O)CC1`, the Potency result with MCC-13, in the experiment on MCC-26, in the experiment on MKL-1, in the experiment on MKL-2, in the experiment on C33A and in the experiment on CAOV3 was “inactive” throughout. Moreover, the Potency result in the experiment on CASKI, in the experiment on Es-2, in the experiment on HeLa, in the experiment on Hek293T, in the experiment with JEG-3 and with OV90 was “inactive” throughout. The Potency result in the experiment on SKOV3 and in the experiment on Tov-21-G was “inactive” in each case.
For the compound `C#C[C@]1(OC(C)=O)CC[C@H]2[C@@H]3CCC4=C/C(=N/O)CC[C@@H]4[C@H]3CC[C@@]21CC`, the Potency entry in the experiment on MCC-13, in the experiment with MCC-26, in the experiment with C33A, in the experiment with CASKI, with Es-2 and in the experiment with Hek293T was “inactive” each time. The Potency result in the experiment on JEG-3, with OV90, in the experiment on PA-1 and with SKOV3 was “inactive” each time. The Potency with UISO was 29.9 µM (active); with HeLa, 4.47 µM (active).
Turning to `CCCCC(CC)CN1CN(CC(CC)CCCC)CC(C)(N)C1` (stereo not drawn), the Potency entry in the experiment with MCC-13, in the experiment with MCC-26, with MKL-1, in the experiment with WaGa, with C33A and with CAOV3 was “inactive” throughout. For the same compound, the Potency result in the experiment on CASKI, in the experiment with Es-2, with HeLa, in the experiment on Hek293T, in the experiment with JEG-3 and with OV90 was “inactive” each time. Besides, the Potency entry with SKOV3 and in the experiment on Tov-21-G was “inactive” throughout.
Consider `CCOC(=O)c1c(N)sc2c1CCN(Cc1ccccc1)C2`, for which the Potency entry with MCC-13, in the experiment on MCC-26, in the experiment with Es-2, in the experiment on HeLa, with Hek293T and with JEG-3 was “inactive” each time. Further, the Potency result with SKOV3 and in the experiment with Tov-21-G was “inactive” each time. In addition, the Potency is 3.76 µM (active) in the experiment with MKL-2 and 21.1 µM (active) with WaGa.
Turning to `C[C@]12CCC(=O)C=C1C=C[C@@H]1[C@@H]2CC[C@@]2(C)[C@H]1CC[C@@]21CCC(=O)O1`, the Potency entry in the experiment on MCC-13, in the experiment with MCC-26, in the experiment on MKL-1, in the experiment with MKL-2, in the experiment on C33A and in the experiment on CAOV3 was “inactive” throughout. Moreover, the Potency result in the experiment on Es-2, in the experiment with HeLa, in the experiment with Hek293T, in the experiment with JEG-3, with OV90 and in the experiment on PA-1 was “inactive” in each case. In addition, the Potency entry in the experiment with SKOV3 and in the experiment on Tov-21-G was “inactive” in each case.
For the compound `O=S(c1cc(Cl)cc(Cl)c1O)c1cc(Cl)cc(Cl)c1O`, the Potency entry in the experiment with MCC-13, with MCC-26, with MKL-1, with MKL-2, with UISO and in the experiment on C33A was “inactive” throughout. Moreover, the Potency result in the experiment on CAOV3, with CASKI, in the experiment on Es-2, in the experiment with HeLa, in the experiment on Hek293T and in the experiment on JEG-3 was “inactive” in each case. Besides, the Potency result in the experiment on OV90, in the experiment with PA-1, in the experiment on SKOV3 and in the experiment with Tov-21-G was “inactive” each time.
Regarding `CC(C)[N+](C)(C)CC(O)COc1cccc2ccccc12` (stereo not drawn), the Potency result with MCC-13, with MCC-26, in the experiment on MKL-1, with MKL-2, in the experiment with UISO and with C33A was “inactive” in each case. Also, the Potency result with CASKI, with Es-2, in the experiment on HeLa, in the experiment with Hek293T, with JEG-3 and in the experiment on OV90 was “inactive” throughout. For the same compound, the Potency result with PA-1, in the experiment on SKOV3 and in the experiment on Tov-21-G was “inactive” each time.
As for `C=CCN1CCc2nc(N)sc2CC1`, the Potency result in the experiment with MCC-13, in the experiment with MKL-1, in the experiment with MKL-2, in the experiment on UISO, in the experiment on WaGa and in the experiment with C33A was “inactive” in each case. The Potency result with CAOV3, in the experiment on CASKI, in the experiment on Es-2, with HeLa, with Hek293T and in the experiment on JEG-3 was “inactive” throughout. The Potency entry with OV90, with PA-1, in the experiment with SKOV3 and in the experiment on Tov-21-G was “inactive” in each case.
Take `C=C1c2cccc(O)c2C(O)=C2C(=O)[C@]3(O)C(O)=C(C(N)=O)C(=O)[C@@H](N(C)C)[C@@H]3[C@@H](O)[C@H]12`: the Potency result in the experiment with MCC-13, with MCC-26, in the experiment with MKL-1, in the experiment on UISO, with WaGa and in the experiment on C33A was “inactive” throughout. For the same compound, the Potency result in the experiment with CAOV3, in the experiment on CASKI, in the experiment with Es-2, in the experiment on HeLa, with Hek293T and in the experiment on JEG-3 was “inactive” each time. In addition, the Potency result with OV90, with PA-1, in the experiment on SKOV3 and with Tov-21-G was “inactive” in each case. Also, in the experiment with NIH3T3, the result was inactive.
In the case of `Nc1ccc(S(=O)(=O)Nc2cnc3ccccc3n2)cc1`, the Potency result in the experiment with MCC-13, in the experiment with MKL-1, in the experiment on MKL-2, in the experiment on UISO, in the experiment on WaGa and with C33A was “inactive” throughout. Moreover, the Potency entry in the experiment on CASKI, in the experiment with Es-2, with HeLa, with Hek293T, with JEG-3 and in the experiment with OV90 was “inactive” in each case. For the same compound, the Potency entry in the experiment on PA-1, in the experiment on SKOV3 and in the experiment on Tov-21-G was “inactive” each time. In the experiment with NIH3T3, the call was inactive.
Regarding `CCCCCCCCCCCCSCCOCCO`, the Potency result in the experiment with MCC-13, in the experiment on MCC-26, in the experiment with MKL-2, in the experiment on UISO, in the experiment with WaGa and in the experiment on C33A was “inactive” each time. Further, the Potency result in the experiment on CAOV3, in the experiment with CASKI, with Es-2, in the experiment with HeLa, in the experiment with Hek293T and with JEG-3 was “inactive” in each case. In addition, the Potency entry in the experiment on OV90, in the experiment with PA-1, in the experiment on SKOV3 and in the experiment on Tov-21-G was “inactive” each time.
In the case of `CC(C)(Cc1c[nH]c2ccccc12)NCC(O)COc1ccccc1C#N` (stereo not drawn), the Potency entry in the experiment with MCC-13, in the experiment on MCC-26, with MKL-1, in the experiment on MKL-2, in the experiment with C33A and in the experiment on CASKI was “inactive” throughout. Besides, the Potency entry in the experiment with Es-2, in the experiment on HeLa, with Hek293T, with JEG-3, with PA-1 and with Tov-21-G was “inactive” in each case.
Consider `CCc1nn(CCCN2CCN(c3cccc(Cl)c3)CC2)c(=O)n1CCOc1ccccc1`, for which the Potency entry in the experiment with MCC-13, in the experiment with MCC-26, in the experiment on C33A, with CAOV3, in the experiment with CASKI and in the experiment with Es-2 was “inactive” in each case. The Potency result in the experiment on Hek293T, with JEG-3, in the experiment with SKOV3 and with Tov-21-G was “inactive” throughout.
As for `Clc1cccc(C(c2ccc3nc[nH]c3c2)n2ccnc2)c1` (stereo not drawn), the Potency result in the experiment with MCC-13, with MKL-1, in the experiment on MKL-2, with UISO, in the experiment with WaGa and with C33A was “inactive” each time. For the same compound, the Potency entry in the experiment on CAOV3, in the experiment on CASKI, in the experiment on Es-2, with HeLa, in the experiment with Hek293T and in the experiment with JEG-3 was “inactive” each time. Further, the Potency entry with OV90, with PA-1, in the experiment on SKOV3 and with Tov-21-G was “inactive” each time.
